Shiga toxin inh: blocks Shiga toxin action in Vero cells; Vero cells, Shiga toxin protein synthesis inhibition reporter; inhibition, % at 38.7 µM; 9.2% of 290,000 active; in the data active = inhibition mostly above about 28%, no sharp cut-off; inactive = mostly below about 43%; also: 0% is about no effect
Marburg entry inh: Marburg virus entry inhibition; Marburg virus pseudotyped entry inhibition, cell reporter; Potency, µM (top dose mostly 37.8 µM), without a hit: top-dose activity change, negative = inhibition, actives largely listed as inhibitors; 1.8% of 300,000 active; AID 540276; calls by dose curve; tested in HEK293 cells; also: potency is read from the fitted curve at half-maximal effect; % is scaled to controls: 0 for no effect and ±100 for the full control effect
AMA1 RON2 block: disrupts binding of P. falciparum AMA1 to RON2; Potency, µM (highest dose often 58.2 µM), for the others: top-dose activity change, negative = inhibition, most hits filed as inhibitors; 0.2% of 360,000 active; AlphaScreen AMA1-biotinylated RON2 peptide binding; active = well fitted inhibition curve with a large enough effect; inconclusive = small, poorly fitted or top-dose-only effect; inactive = no such curve, though single readings can be large or run the other way;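 also: potency is read from the fitted curve at half-maximal effect; 0% = vehicle wells and -100% = peptide control; nearly all actives have a fitted effect of over 45% in size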
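AMA1 (3D7) with his tag at 25 nM final met compounds first, then biotinylated RON2 peptide at 25 nM; detection used donor plus acceptor beads, 10 µg/mL apiece, read by AlphaScreen after 30 min at room temperature.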
Lassa entry inh: blocks Lassa virus binding to or entry into cells | Lassa virus pseudotype entry inhibition, cell reporter | Potency, µM (series often up to 37.9 µM), without a hit: at the highest dose activity change, negative = inhibition, actives largely listed as inhibitors | 1.2% of 300,000 active | AID 540256; calls by dose curve; tested in HEK293 cells; also: potency is read from the fitted curve at half-maximal effect; % is scaled to controls: 0 for no effect and ±100 for the full control effect; nearly all actives have a fitted effect of over 50% in size
Cycloheximide cs: counter-screen for Shiga toxin inhibitors: cycloheximide protein synthesis inhibition | AID 2314 | 12% of 300,000 active | max response, % | cell reporter, cycloheximide protein synthesis inhibition counterscreen; in the data active = max response mostly above about 13%, no sharp cut-off; inactive = mostly below about 14%; also: read at 38.3 µM for the half of the compounds with a filed dose; 0% is about no effect
* marks the source's active call; other numbers are inactive results; [ ] = remark or other dose. The full list was thinned out, with hits kept by preference.

What do the screens show for `CN(C)C(=O)N1CCN(c2nc(-c3ccccc3)cs2)CC1`?
Shiga toxin inh: 52*; AMA1 RON2 block: 11%; Cycloheximide cs: 35*

How did O=C(CSC1=NCCS1)Nc1cccc2ccccc12 do in these assays?
Shiga toxin inh: -6; Marburg entry inh: -16%; AMA1 RON2 block: -2%; Lassa entry inh: -2%; Cycloheximide cs: -1

How did COc1cccc(C2/C(=C(/O)c3ccc4c(c3)CC(C)O4)C(=O)C(=O)N2c2nnc(C)s2)c1 (stereo not given) do in these assays?
Shiga toxin inh: -7; Marburg entry inh: inconclusive; AMA1 RON2 block: 11%; Lassa entry inh: 14%[46.1 µM]; Cycloheximide cs: -5

How did CCCn1c(NC(=O)c2ccccc2)nc2ccccc21 do in these assays?
Shiga toxin inh: 32; Marburg entry inh: -1%; AMA1 RON2 block: 29%; Lassa entry inh: -4%; Cycloheximide cs: 17

Results for CC(=O)O[C@H]1CC2(C)[C@@H](C[C@@H](O)[C@H]3[C@@]4(C)CC[C@@H](O)[C@@H](C)[C@@H]4CC[C@@]32C)C1=C(CCC=C(C)C)C(=O)O (stereo not given in full) ?
Marburg entry inh: inconclusive; Lassa entry inh: 2%

How did Fc1ccc(CSc2ccc(-c3ccco3)nn2)cc1 do in these assays?
Shiga toxin inh: 33*; Marburg entry inh: -1%; AMA1 RON2 block: -13%; Lassa entry inh: -13%; Cycloheximide cs: 19*

How did CCOc1ccc(CNC(=S)N/N=C/c2cccnc2)cc1 do in these assays?
Shiga toxin inh: 19; Marburg entry inh: 27%; AMA1 RON2 block: 65%; Lassa entry inh: -25%; Cycloheximide cs: 2

How did Cc1c(Br)c([N+](=O)[O-])nn1CC(=O)N1CCc2ccccc21 do in these assays?
Shiga toxin inh: -13; Marburg entry inh: -2%[46.1 µM]; AMA1 RON2 block: 8%; Lassa entry inh: -2%; Cycloheximide cs: -4

How did Cc1cc(/C=C2\SC(N)=NC2=O)c(C)n1-c1ccccc1 do in these assays?
Shiga toxin inh: 45; Marburg entry inh: inconclusive; AMA1 RON2 block: -7%; Lassa entry inh: inconclusive; Cycloheximide cs: 36*

Results for O=C(Nc1ccccc1)C(Cl)C(=O)c1ccccc1 (stereo not given) ?
AMA1 RON2 block: -8%; Cycloheximide cs: 36*

Results for CC1(C)CCc2cc(-c3ccn(S(=O)(=O)c4ccccc4Cl)n3)ccc2O1 ?
Shiga toxin inh: 38; Marburg entry inh: 2%[14.2 µM]; AMA1 RON2 block: 11%; Lassa entry inh: -2%; Cycloheximide cs: 16*

How did Fc1cccc(NCc2cccn2-c2nnc(N3CCOCC3)s2)c1 do in these assays?
Lassa entry inh: -13%[46.1 µM]

Results for CCc1ccc(-c2n[nH]nc2C2=CC(=O)C[C@H](c3ccc(F)cc3)C2)cc1 ?
AMA1 RON2 block: 78%

What do the screens show for `COc1ccccc1N(CC(=O)NC1CCCCC1)C(=O)c1cnn(C(C)C)c1`?
Shiga toxin inh: -4; Marburg entry inh: 18%; AMA1 RON2 block: 9%; Lassa entry inh: 23%; Cycloheximide cs: -1

Results for O=C(CSc1ccc(Cl)cc1)NC1CCCC1 ?
Shiga toxin inh: 72*; Marburg entry inh: 19%; AMA1 RON2 block: -3%; Lassa entry inh: 4%; Cycloheximide cs: 35*

What do the screens show for `Cc1nc2c(C(=O)NCCC(C)C)cnn2c(C)c1Cc1c(F)cccc1Cl`?
Lassa entry inh: 21%[46.1 µM]

What do the screens show for `O=C(Nc1ccc2c(c1)OCO2)c1n[nH]c(=O)c2ccccc12`?
Shiga toxin inh: 57*; AMA1 RON2 block: 46%; Cycloheximide cs: 18*

Results for COC(=O)c1ccc(Cl)c(NC(=O)C2CCN(S(=O)(=O)Cc3ccccc3)CC2)c1 ?
Marburg entry inh: inconclusive; Lassa entry inh: -2%[46.1 µM]

Results for Cc1ccc(C(=O)NCc2cccnc2)cc1S(=O)(=O)N1CCCCCC1 ?
Shiga toxin inh: -5; Marburg entry inh: -31%; AMA1 RON2 block: 7%; Lassa entry inh: inconclusive; Cycloheximide cs: -1

What do the screens show for `CC1=C2C(=O)C3C(CC=C4C[C@@H](O)CC[C@@]43C)[C@@H]2CC[C@]12O[C@@H]1C[C@H](C)CN[C@H]1C2C` (stereo not given in full)?
Shiga toxin inh: -3; Cycloheximide cs: -8

Results for O=C(NC1CCCC1)C1CCN(C(=O)c2ccc(-c3ccccc3)cc2)CC1 ?
Shiga toxin inh: -3; Marburg entry inh: 21%[46.1 µM]; AMA1 RON2 block: 5%; Lassa entry inh: inconclusive; Cycloheximide cs: 6

Results for Cc1ccc(NCc2ccccc2OCc2ccccc2F)cc1 ?
Shiga toxin inh: 27*; Marburg entry inh: inconclusive; AMA1 RON2 block: inconclusive; Lassa entry inh: -27%; Cycloheximide cs: 18*

What do the screens show for `Cc1ccc(C(=O)CSc2cc(C)[nH]c(=O)n2)cc1`?
Shiga toxin inh: 84*; AMA1 RON2 block: 20%; Cycloheximide cs: 37*

Results for Cc1ccc(C(=O)N/N=C/C=C/c2ccccc2)cc1 ?
Shiga toxin inh: 49; Marburg entry inh: -7%[46.1 µM]; AMA1 RON2 block: 66%; Lassa entry inh: -7%[46.1 µM]; Cycloheximide cs: 25*

What do the screens show for `CC1(C)Cc2c(sc3nc(-c4cc5ccccc5o4)n(N)c(=O)c23)CO1`?
Shiga toxin inh: 42; Marburg entry inh: inconclusive; AMA1 RON2 block: 4%; Lassa entry inh: 4%; Cycloheximide cs: 19*

How did NC(=O)c1c(NC(=O)c2ccccc2)sc2c1CCN(Cc1ccccc1)C2 do in these assays?
Shiga toxin inh: 5; AMA1 RON2 block: 6%; Cycloheximide cs: 13*

What do the screens show for `CCS(=O)(=O)N1CCc2cc(C(=O)Nc3cccc(C)c3C)ccc21`?
Marburg entry inh: 0%[46.1 µM]; Lassa entry inh: inconclusive

Results for Cc1nn(-c2ccccc2)c(Cl)c1C(=O)NCC1CCCO1 (stereo not given) ?
AMA1 RON2 block: -11%

How did COC(=O)C(Sc1nc(C)cc(C)c1C#N)c1ccccc1 (stereo not given) do in these assays?
Shiga toxin inh: 2; Marburg entry inh: 19%; AMA1 RON2 block: 0%; Lassa entry inh: 0%; Cycloheximide cs: 18

Results for CNc1nc(-c2ccc3c(c2)CCN3C(=O)c2cccc(F)c2)cs1 ?
Shiga toxin inh: 59*; AMA1 RON2 block: -19%; Cycloheximide cs: 44*

Results for Cc1nc2nc(NCc3ccc(Cl)cc3)[nH]n2c(=O)c1Cc1ccccc1 ?
Marburg entry inh: 9%[46.1 µM]; Lassa entry inh: -22%[46.1 µM]

Results for CCCOc1ccccc1NC(=O)/C=C/C(N)=O ?
Shiga toxin inh: -3; Marburg entry inh: -22%; AMA1 RON2 block: -2%; Lassa entry inh: 4%; Cycloheximide cs: 13*

What do the screens show for `N#Cc1cnc(Oc2ccc(Cl)cc2)nc1N`?
Shiga toxin inh: 27; AMA1 RON2 block: -4%; Cycloheximide cs: 19*

Results for O=C(CC1SC(N2CCCC2)=NC1=O)Nc1ccc(C(=O)N2CCN(c3cccc(Cl)c3)CC2)cc1 (stereo not given) ?
Marburg entry inh: -38%; AMA1 RON2 block: 0%; Lassa entry inh: inconclusive
